KCNQ2 pot: KCNQ2 (rat) channel potentiation; O88943; AID 2239; CHO-K1 KCNQ2, FluxOR thallium flux fluorescence; stronger effect = higher value; B-score at 10 µM; 0.54% of 310,000 active;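 active = fluorescence ratio B-score at least 3 SD of library B-scores, with initial fluorescence B-score within 3 of them, cut at about 5.3 in these data; same plate scores as AID 2156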;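 also: B-score of peak minus minimum over baseline fluorescence ratio after K+ and Tl+ stimulus; positive B-score means potentiation of KCNQ2 with more thallium influx and brighter signal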
Target sequence (O88943 whole entry, looked up): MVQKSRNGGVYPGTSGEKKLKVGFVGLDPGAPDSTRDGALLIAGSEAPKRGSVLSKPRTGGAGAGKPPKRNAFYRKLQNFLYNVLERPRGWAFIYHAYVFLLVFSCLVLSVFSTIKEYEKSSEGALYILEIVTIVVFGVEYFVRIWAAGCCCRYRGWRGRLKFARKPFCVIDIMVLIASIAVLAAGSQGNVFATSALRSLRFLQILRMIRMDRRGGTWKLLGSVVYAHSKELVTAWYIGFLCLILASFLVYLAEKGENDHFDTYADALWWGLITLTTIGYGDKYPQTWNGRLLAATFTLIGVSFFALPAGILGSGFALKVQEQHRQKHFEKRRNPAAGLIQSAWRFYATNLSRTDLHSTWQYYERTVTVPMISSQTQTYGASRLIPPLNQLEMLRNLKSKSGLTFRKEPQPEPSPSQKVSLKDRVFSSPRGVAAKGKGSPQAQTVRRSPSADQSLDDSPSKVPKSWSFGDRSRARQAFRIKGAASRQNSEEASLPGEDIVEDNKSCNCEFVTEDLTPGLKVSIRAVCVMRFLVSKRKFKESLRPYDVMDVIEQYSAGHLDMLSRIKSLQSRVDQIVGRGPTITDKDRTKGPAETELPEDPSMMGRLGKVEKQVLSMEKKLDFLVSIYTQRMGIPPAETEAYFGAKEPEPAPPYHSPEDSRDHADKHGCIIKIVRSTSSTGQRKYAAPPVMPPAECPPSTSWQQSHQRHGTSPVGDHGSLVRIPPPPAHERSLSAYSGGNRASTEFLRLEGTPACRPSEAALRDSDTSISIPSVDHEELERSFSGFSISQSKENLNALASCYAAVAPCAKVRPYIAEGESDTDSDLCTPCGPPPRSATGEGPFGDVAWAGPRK
KCNQ2 inh: inhibitors of rat KCNQ2 potassium channel. O88943. CHO-K1 KCNQ2, FluxOR thallium flux, 20 min; stronger effect = lower value. B-score at 10 µM. 1.1% of 310,000 active;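 active = fluorescence ratio B-score at most minus 3 library SDs, with starting brightness B-score within 2 library SDs, cut at about -5.5 in these data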
KCNQ2 inh conf: rat KCNQ2 channel inhibition, confirmatory screen; KCNQ2-expressing cells, thallium flux; stronger effect = lower value; shares compounds with KCNQ2 inh; 57% of 1,000 active; activity change, negative = inhibition, % at 10 µM
KCNQ1 spec: selectivity of KCNQ2 inhibitors against human KCNQ1; activity change, negative = inhibition, % at 10 µM; KCNQ1-expressing cells, FluxOR thallium flux fluorescence; stronger effect = lower value; shares compounds with KCNQ2 inh; 15% of 1,000 active;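 active = activity change at least 3 SD of negative controls below their mean in both duplicate wells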;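 also: CHO cells stably transfected with KCNQ1 and depolarized by potassium stimulus; peak minus minimum fluorescence over baseline after thallium addition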
CHO Tl ctr: activity in parental CHO cells lacking KCNQ2 | 14% of 1,000 active | shares compounds with KCNQ2 inh | activity change, % at 10 µM | thallium flux counter-screen; stronger effect = lower value | AID 493029
KCNQ2 inh confirm: confirmation of rat KCNQ2 potassium channel inhibitors | shares compounds with KCNQ2 inh | KCNQ2-expressing cells, automated patch clamp current | calls only at 10 µM | 49% of 550 active
Numbers stand for hits; - = inactive; . = not tested or not shown; + = active, no number. Rows were chosen to be rich in hits. Some 1.6% of all compounds tested hit in one or more screens of this group. Unless noted, no rule for the calls is given here.

SMILES	KCNQ2 pot	KCNQ2 inh	KCNQ2 inh conf	KCNQ1 spec	CHO Tl ctr	others
Cc1cc(C)cc(NCc2ccncc2)c1	.	-	.	.	.
O=C(OCc1ccccc1)/C(=C/c1cccc(Br)c1)NC(=O)c1ccco1	-	-9.56	-25.0%	-	-	KCNQ2 inh confirm=+
COC(=O)[C@@H](NC(=O)NC1CCCc2ccccc21)C(C)C (some centres not stated)	-	-7.18	-	-	-
O=C(NNC(=O)c1ccc2c(c1)OCO2)NC1CCCCC1	.	-	.	.	.
CCOC(=O)CSc1nnc(CNc2ccccc2Cl)n1-c1ccccc1	-	-6.69	-25.0%	-	-	KCNQ2 inh confirm=+
Cn1nnc(NC(=S)NC(=O)c2cccc3c(Cl)cccc23)n1	.	-	.	.	.
COc1cccc(C2C(C(=O)Nc3ccc(C)cc3C)=C(C)Nc3ncnn32)c1OC (configuration not stated)	-	-12	-	-	-
C=CCn1c(=O)c(C(=O)NC2CC2)c(O)c2cc(OC)c(OC)cc21	.	-	.	.	.
C=CCn1c(SCC(=O)NCCOC)nc2scc(-c3ccco3)c2c1=O	.	-	.	.	.
CCOC(=O)N1CCN(C(=O)c2ccc3c(=O)n(CCC4=CCCCC4)c(=S)[nH]c3c2)CC1	-	-	.	.	.
Cc1ccc(/C([O-])=C(/C(=S)Nc2ccc(SC(F)F)cc2)[n+]2ccccc2)cc1[N+](=O)[O-]	-	-	.	.	.
Cc1ccc(NC(=O)CSCC(=O)Nc2nnc(C)s2)cc1	-	-	.	.	.
COc1ccc(NS(=O)(=O)c2ccc(NC(=O)c3ccc(N(C)S(C)(=O)=O)cc3)cc2)c(OC)c1	-	-	.	.	.
O=C(CNS(=O)(=O)c1c(Cl)cccc1Cl)N1CCCCCC1	.	-	.	.	.
CSCCC1NC(=O)N(C(C)C(=O)Nc2cc(Cl)cc(Cl)c2)C1=O (configuration not stated)	-	-	.	.	.
CN(c1ccc(C(=O)NC2CC2)cc1)S(=O)(=O)c1ccccc1	-	-	.	.	.
CC1=CCC2C(=O)N(c3cccc(C(=O)Nc4ccccc4Cl)c3)C(=O)C2C1 (configuration not stated)	.	-	.	.	.
Cc1c(C(=O)N(C)CCCCN2CCOCC2)oc2c(F)cccc12	.	-	.	.	.
O=[N+]([O-])c1cc(Br)c(Nc2ccccc2)c([N+](=O)[O-])c1	.	-	.	.	.
Cc1cccc(-c2nc(CN3CCCC(C(=O)NC4CCCCCC4)C3)c(C)o2)c1 (configuration not stated)	-	-9.66	-27.5%	-	-	KCNQ2 inh confirm=+
CCn1cc([N+](=O)[O-])c(C(=O)N2CCCCCC2)n1	.	-	.	.	.
O=C(Nc1cccc(C(=O)O)c1)/C(=C\c1ccc2c(c1)OCO2)NC(=O)c1ccccc1Cl	.	-	.	.	.
O=C(c1ccc(CS(=O)c2ccccc2Cl)o1)N1CCN(c2ccccc2)CC1 (configuration not stated)	.	-	.	.	.
Cc1cc(OCC(=O)N(C)C2CCCCC2)cc(C)c1Cl	-	-7.4	-43%	-46%	-38%	KCNQ2 inh confirm=+
CC(C)OC(=O)Nc1ccc2c(c1)N(C(=O)CCN1CCOCC1)c1ccccc1CC2	.	-	.	.	.
SMILES	KCNQ2 pot	KCNQ2 inh	KCNQ2 inh conf	KCNQ1 spec	CHO Tl ctr	others
CCOC(=O)c1ccc(-c2ccc3c(c2)CCC3)nc1C	-	-	.	.	.
COC(=O)/C(=C\C(=O)c1ccccc1)Nc1cccc(C(F)(F)F)c1	-	-7.82	-	-	-
CC1(C)CC2CC(C)(CN2C(=O)NC(=O)c2ccccc2)C1 (configuration not stated)	.	-	.	.	.
CCOC(=O)N1CCc2c(sc3c2c(=O)n(Cc2ccccc2)c(=O)n3Cc2ccc(C)cc2)C1	-	-7.73	-	-	-
COc1ccc(Br)cc1/C(C)=N/NC1=NCCN1	-	-	.	.	.
CC(C)n1c(NCc2nc3ccccc3n2C)nc2ccccc21	.	-	.	.	.
CC(C)=CCC/C(C)=C/CCC(C)NCCN1CCNCC1 (configuration not stated)	.	-	.	.	.
COc1ccc(/C=C(\NC(=O)c2ccc(Cl)cc2)C(=O)NCC2CCCO2)cc1OC (configuration not stated)	-	-	.	.	.
CCN(CC)C(=O)CSc1nc2ccccc2c(=O)n1CC1CCCCC1	-	-6.62	-45.0%	-38.0%	-29.5%	KCNQ2 inh confirm=+
Cc1ccc(OCC(=O)N2CCN(c3nnc(-c4ccc(C)cc4)c4ccccc34)CC2)cc1	-	-7.65	-33.0%	-	-	KCNQ2 inh confirm=+
O=C(N/N=C/c1ccc(O)c(Br)c1)c1cc2c(ccc3ccccc32)o1	.	-	.	.	.
COc1ccc(CN(C(=O)c2ccco2)c2ccc(C)c(C)c2)cc1	-	-6.66	-	-	-
CCN(Cc1ccccc1)C(c1cccs1)c1nnnn1C1CCCCC1 (configuration not stated)	-	-10	-34%	-	-	KCNQ2 inh confirm=-
CCc1cc(/C(Cc2csc(C)n2)=N/O)c(O)cc1O	-	-7.65	-37.5%	-34.5%	-28.5%	KCNQ2 inh confirm=+
O=C(O)CCC(=O)NNC(=O)CCC1CCCCC1	-	-	.	.	.
O=C(Nc1nc2ccc(F)cc2s1)C1=COCCO1	.	-	.	.	.
Cn1c(C(=O)N[C@@H](C(=O)O)c2ccccc2)cc2cc(F)ccc21	-	-	.	.	.
Cn1c(=O)c2c(nc(CN3CCc4ccccc4C3)n2Cc2ccc(F)cc2)n(C)c1=O	.	-	.	.	.
CCOC(=O)c1c(CN2CCOCC2)n(-c2ccccc2)c2cc(Br)c(OC)cc12	.	-	.	.	.
CC(C)NC(=O)/C(=C/c1cn(-c2ccccc2)nc1-c1cccc([N+](=O)[O-])c1)NC(=O)c1ccccc1	-	-	.	.	.
CCC(C)C(NS(=O)(=O)c1ccc(C)cc1)C(=O)O (configuration not stated)	-	-	.	.	.
CCOC(=O)CNc1c(-c2ccc(OC)cc2)nc2ccc(Cl)cn12	-	-8.9	-28%	-	-	KCNQ2 inh confirm=+
Cc1cccc(NCc2nc3ccccc3n2Cc2ccccc2)c1	-	-8.4	-	-	-
O=[N+]([O-])c1cccc(/C=N/N2CCN(Cc3ccccc3)CC2)c1	.	-	.	.	.
CS(=O)(=O)N(CC(=O)N1CCCCCC1)c1cccc(F)c1	.	-	.	.	.
SMILES	KCNQ2 pot	KCNQ2 inh	KCNQ2 inh conf	KCNQ1 spec	CHO Tl ctr	others
Cc1cccc(CSc2nc3sc(C)c(C)c3c(=O)n2Cc2ccco2)c1	-	-	.	.	.
Cc1cc(NC(=O)C2CCN(S(=O)(=O)c3cnc[nH]3)CC2)ccc1Br	-	-	.	.	.
CC1CCN(C(=O)CSc2nc3ccccc3c(=O)n2Cc2ccc3c(c2)OCO3)CC1	-	-7.33	-	-	-
O=C(COc1cccc(Br)c1)NN=C1c2ccccc2-c2ccccc21	.	-	.	.	.
Cc1ccc(C(C[N+](=O)[O-])Sc2ccc(N)cc2)cc1 (configuration not stated)	-	-9.4	-30%	-	-	KCNQ2 inh confirm=-
CC(C)CN(C)Cc1c(C(=O)N2CCc3ccccc3C2)nc2ccc(Cl)cn12	-	-8.66	-32.5%	-38.0%	-25.0%	KCNQ2 inh confirm=+

Compound activity from PubChem BioAssay.
